Consider 13 compounds from PubChem BioAssay (NCATS).

Assay [1] concerns the target Alpha-galactosidase (Coffea arabica) (UniProt Q42656). Put plainly: Counterscreen for Glucocerebrosidase Inhibitors: qHTS Assay for Coffee Bean alpha-Galactosidase at pH 5.9 (AID 998; active = well fitted curve in the direction sought with a large enough effect; an effect the other way counts as inactive or inconclusive;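 also: plate controls were uninhibited enzyme for no effect and no-enzyme basal signal for full effect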). The method in brief:
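Enzyme 2 nM + cpd (0.7 nM–77 uM titration) + 4-MU-alpha-Gal 80 uM, pH 5.9 citrate/Tween-20, RT 20 min, NaOH/glycine stop pH 10, fluor 365/440. Normalized to no-enzyme and full-activity controls; Hill-fit AC50.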
A general note: Counterscreens check selectivity or assay interference.

Assay [2] is described as follows: Validation screen for inhibitors of Lassa infection (AID 463096). Also: % is scaled to controls: 0 for no effect and ±100 for the full control effect.
Assay [3] can be described thus: Inducers of the Endoplasmic Reticulum Stress Response (ERSR) in human glioma: Validation (AID 504836; active = well fitted curve in the direction sought with a large enough effect; an effect the other way counts as inactive or inconclusive; also: 0% is about no effect). The method in brief: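 Stably transfected U87-MG glioma cells carrying a GRP78-based luciferase sensor; 16 h compound incubation. Luminescence end-point read 10 min after Bright-Glo addition at room temperature.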
Assay [4] in a line: qHTS for Inhibitors of the Functional Ribonucleoprotein Complex (vRNP) of Lassa (LASV) Arenavirus: LASV Primary Screen - GLuc reporter signal (AID 1347082; calls by dose curve; tested in HEK293 reporter line; also: nearly all actives have a fitted effect of over 60% in size; also: potency is read from the fitted curve at half-maximal effect; as to activity change, negative = inhibition: % is scaled to controls: 0 for no effect and ±100 for the full control effect).
Assay [5] is described as follows: qHTS for Inhibitors of the Functional Ribonucleoprotein Complex (vRNP) of Lassa (LASV) Arenavirus: Viability assay - alamar blue signal for LASV Primary Screen (AID 1347083; calls by dose curve; tested in HEK293 reporter line; also: nearly all actives have a fitted effect of over 80% in size; also: potency is read from the fitted curve at half-maximal effect).
The nature of assay [6]: qHTS for Inhibitors of the Functional Ribonucleoprotein Complex (vRNP) of Lymphocytic Choriomeningitis Arenaviruses (LCMV): Viability assay - alamar blue signal for LCMV Primary Screen (AID 1347085; calls by dose curve; tested in HEK293 reporter line; also: nearly all actives have a fitted effect of over 80% in size; also: potency is read from the fitted curve at half-maximal effect). Background: qHTS replaces the single test concentration by a dilution series.
Assay [7] has as its target Nucleoprotein (Lymphocytic choriomeningitis virus (strain Armstrong)) (UniProt P09992). The assay can be described thus: qHTS for Inhibitors of the Functional Ribonucleoprotein Complex (vRNP) of Lymphocytic Choriomeningitis Arenaviruses (LCMV): LCMV Primary Screen - GLuc reporter signal (AID 1347086). Also: nearly all actives have a fitted effect of over 70% in size. Also: potency is read from the fitted curve at half-maximal effect. As to activity change, negative = inhibition: % is scaled to controls: 0 for no effect and ±100 for the full control effect.
Assay [8] can be described thus: Cytotoxicity counterscreen for inhibitors of SARS-CoV-2 cell entry (AID 1645845). Also: nearly all actives have a fitted effect of over 50% in size. The method in brief: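 Counterscreen run in the same HEK293-ACE2 line as the pseudotyped-particle entry assay, without particles. Viability after 48 h at 37 C was read as ATP luminescence, scaled between cell-containing and cell-free wells.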
Assay [9] is described as follows: Primary qHTS to identify inhibitors of SARS-CoV-2 cell entry (AID 1645846). Also: nearly all actives have a fitted effect of over 45% in size. Also: potency is read from the fitted curve at half-maximal effect. Conditions: activity change, negative = inhibition: at 57.1 µM (top of the series) unless noted. The gist of the method:
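Using luciferase-reporting pseudoviruses carrying Wuhan-Hu-1 spike, the screen tracks entry into stably ACE2-expressing cells over 48 hr. Activity is expressed relative to spike particles versus particles lacking any fusion protein.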

The nature of assay [10]: qHTS profiling of the MIPE4 collection as inhibitors of Plasmodium falciparum (3D7) proliferation (AID 743344; call rule not given here;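 also: scaled between DMSO vehicle wells and 0.29 µM artemisinin as full inhibition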). As to conditions: P. falciparum 3D7 in erythrocytes, SYBR Green DNA fluorescence, 72 h; at 28.5 µM (top of the series) unless noted. The gist of the method: (§1)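 Parasite DNA was quantified by SYBR Green I fluorescence (ex 485, em 535 nm) after overnight lysis in saponin/Triton buffer at room temperature. Cultures at 0.3% parasitemia and 2.5% hematocrit were first exposed to compound for 72 h at 37 C; signals were normalised to artemisinin (0.29 uM) and vehicle wells.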

The nature of assay [11]: qHTS profiling of the MIPE4 collection as inhibitors of Plasmodium falciparum (DD2) proliferation (AID 743345; call rule not given here). Conditions: P. falciparum Dd2 in erythrocytes, SYBR Green DNA, 72 h; at 28.5 µM (top of the series) unless noted. The gist of the method: as §1
The nature of assay [12]: qHTS profiling of the MIPE4 collection as inhibitors of Plasmodium falciparum (DD2) proliferation (Rep 2) (AID 743346; call rule not given here). Conditions: P. falciparum Dd2 in erythrocytes, SYBR Green DNA, 72 h; at 28.5 µM (top of the series) unless noted. The method in brief: as §1
The nature of assay [13]: qHTS profiling of the MIPE4 collection as inhibitors of Plasmodium falciparum (HB3) proliferation (AID 743347; call rule not given here;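 also: plate controls were DMSO vehicle wells for no effect and artemisinin wells for full effect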). As to conditions: P. falciparum HB3 in erythrocytes, SYBR Green DNA, 72 h; at 28.5 µM (top of the series) unless noted. The gist of the method: as §1
Assay [14] has as its target Nuclear receptor subfamily 1 group I member 3 (Homo sapiens) (UniProt Q14994). The assay can be described thus: Primary qHTS for antagonist of constitutive androstane receptor (CAR) against the NCATS DSHEA and TCM libraries (AID 1794836; active = well fitted curve in the direction sought with a large enough effect; an effect the other way counts as inactive or inconclusive;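 also: HepG2 cells stably expressing hCAR with CYP2B6 luciferase reporter stimulated by CITCO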). The gist of the method:
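HepG2-CYP2B6-hCAR cells, attached 5 h, given compounds plus CITCO agonist […], incubated 24 h at 37 C. Luciferase luminescence read, multiplexed with CellTiter-Fluor viability (Ex/Em 405/540 nm).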

Assay [15] can be described thus: KB-8-5-11 P-gp reporter qHTS against the NCATS DSHEA and TCM libraries (AID 1919977; active = well fitted curve in the direction sought with a large enough effect; an effect the other way counts as inactive or inconclusive; also: 0% is about no effect). The method in brief: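 Viability of drug-resistant KB-8-5-11 cells is measured by CellTiter-Glo luminescence following roughly 72 h treatment at 37C. Substances were titrated, with bortezomib as intraplate control.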
Assay [16] concerns the target Alpha-galactosidase (Coffea arabica) (UniProt Q42656). The assay can be described thus: Counterscreen for Glucocerebrosidase Inhibitors: qHTS Assay for Coffee Bean alpha-Galactosidase at pH 4.5 (AID 957; active = well fitted curve in the direction sought with a large enough effect; an effect the other way counts as inactive or inconclusive;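 also: plate controls were enzyme alone for no effect and no enzyme for full effect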). The method in brief: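 Enzyme is added first (2 nM final), then compounds titrated from 0.7 nM to 77 uM, then 80 uM 4-methylumbelliferyl alpha-D-galactopyranoside; after 20 min at room temperature a pH 10 NaOH/glycine stop precedes fluorescence reading at 365/440 nm.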

Results filed as inconclusive are left out. Calls of active or inactive are those of the source. Unless noted, calls follow the shape of the full dose curve. Numbered stars: 1 amine (or outer) side, 2 acyl side, 3 side chain; on linkers, the order of the positions; unused ones are H or OH. Bridge positions count the residues as written; N and C are the ends. Square brackets hold non-standard residues; d marks the D form. Peptide text beside a SMILES is read from it. I, II: the chains in the order shown. Actinocin(9to1) = Cc1c2oc3c(C)ccc(C(=O)[*:1])c3nc-2c(C(=O)[*:2])c(N)c1=O; NMeV = CN[CH](C(=O)O)C(C)C; Sar = CNCC(=O)O

Nucleoprotein (Lymphocytic choriomeningitis virus (strain Armstrong)), sequence (P09992 whole entry, looked up): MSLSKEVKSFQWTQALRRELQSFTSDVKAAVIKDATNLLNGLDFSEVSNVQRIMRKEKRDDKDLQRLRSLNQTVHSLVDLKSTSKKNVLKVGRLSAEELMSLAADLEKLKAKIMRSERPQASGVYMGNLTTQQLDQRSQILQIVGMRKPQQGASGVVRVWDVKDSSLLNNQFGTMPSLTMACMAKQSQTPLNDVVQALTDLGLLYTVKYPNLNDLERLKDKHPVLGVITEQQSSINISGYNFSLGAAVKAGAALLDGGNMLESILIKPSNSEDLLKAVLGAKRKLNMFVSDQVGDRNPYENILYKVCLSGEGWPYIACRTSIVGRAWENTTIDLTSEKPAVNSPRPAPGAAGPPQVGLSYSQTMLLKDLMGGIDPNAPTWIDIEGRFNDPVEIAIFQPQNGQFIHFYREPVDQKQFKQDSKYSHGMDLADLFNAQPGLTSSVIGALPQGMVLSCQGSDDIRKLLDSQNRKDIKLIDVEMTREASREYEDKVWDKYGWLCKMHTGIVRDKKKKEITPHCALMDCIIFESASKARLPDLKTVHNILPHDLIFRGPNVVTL
Alpha-galactosidase (Coffea arabica), sequence (Q42656 whole entry, looked up): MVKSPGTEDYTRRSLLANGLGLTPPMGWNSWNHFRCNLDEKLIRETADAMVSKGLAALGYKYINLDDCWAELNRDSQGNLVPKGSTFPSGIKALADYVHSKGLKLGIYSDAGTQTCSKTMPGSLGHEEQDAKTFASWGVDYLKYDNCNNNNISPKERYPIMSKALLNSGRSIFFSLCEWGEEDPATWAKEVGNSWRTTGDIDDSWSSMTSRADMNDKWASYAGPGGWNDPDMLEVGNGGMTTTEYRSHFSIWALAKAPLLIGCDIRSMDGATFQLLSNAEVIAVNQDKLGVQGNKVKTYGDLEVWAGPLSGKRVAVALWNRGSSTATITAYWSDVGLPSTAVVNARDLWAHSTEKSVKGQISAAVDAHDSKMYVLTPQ
Nuclear receptor subfamily 1 group I member 3 (Homo sapiens), sequence (Q14994 whole entry, looked up): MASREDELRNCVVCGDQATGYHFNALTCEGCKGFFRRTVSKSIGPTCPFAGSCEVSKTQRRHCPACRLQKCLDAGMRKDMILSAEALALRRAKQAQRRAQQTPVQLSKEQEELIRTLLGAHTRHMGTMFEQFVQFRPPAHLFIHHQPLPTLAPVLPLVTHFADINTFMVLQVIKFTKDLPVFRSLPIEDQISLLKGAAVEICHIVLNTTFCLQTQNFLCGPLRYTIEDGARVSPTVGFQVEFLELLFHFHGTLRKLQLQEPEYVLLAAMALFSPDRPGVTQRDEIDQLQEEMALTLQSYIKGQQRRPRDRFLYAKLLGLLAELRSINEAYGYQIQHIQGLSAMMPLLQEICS

Regarding `NC(=O)c1cccc(N)c1`, the outcome in [1] and in assay [3] was inactive. The Potency entry in assay [2], in [4], in assay [5], in assay [6], in assay [7] and in assay [8] was “inactive” in each case. Besides, in [9], the Potency result is “inactive”.

For `CN1C2CCC1CC(OC(=O)C(CO)c1ccccc1)C2` (stereo not drawn), the Potency result in assay [2], in [4], in assay [5], in assay [6], in assay [7] and in assay [8] was “inactive” throughout. For the same compound, the parasite growth, % of DMSO control in assay [10] was 88.6%. In addition, the parasite growth remaining, % of DMSO control (lower = more inhibition) in assay [11] was 94.5%. This compound also yielded a parasite growth, % of control (lower = inhibition) in assay [12] of 62.2%. For the same compound, the growth, % of control in [13] was 108%. In addition, the activity change, negative = inhibition in assay [9] is -16.5%.

For the compound `Cn1cnc2c(F)c(Nc3ccc(Br)cc3F)c(C(=O)NOCCO)cc21`, the Potency entry in assay [4], in assay [5], in assay [6], in [7] and in assay [8] was “inactive” in each case. Further, the activity change, negative = inhibition in assay [9] is -25.1%.

As for `O=c1oc2cc(O)ccc2s1`, the Potency result in assay [4], in assay [5], in [6], in assay [7] and in [8] was “inactive” throughout. Besides, in assay [9], the activity change, negative = inhibition is -12.6%.

With `NC(=O)Nc1sc(-c2ccc(F)cc2)cc1C(N)=O`, the Potency in assay [4] was 432 nM (active); in assay [5], 273 nM (active); in assay [6], 137 nM (active); in assay [7], 273 nM (active). Moreover, the activity change, negative = inhibition in [9] is -30.6%.

Turning to `Cc1cc(Nc2cc(NC(=O)c3c(Cl)cccc3Cl)ccn2)nc(N)n1`, the Potency in assay [4] is 6110 nM (active); in assay [5] it was 3060 nM (active); in assay [6] it was 3060 nM (active); in [7], 3850 nM (active); in assay [9], 1410 nM (active).

Take `Cc1c2oc3c(C)ccc(C(=O)NC4C(=O)NC(C(C)C)C(=O)N5CCCC5C(=O)N(C)CC(=O)N(C)C(C(C)C)C(=O)OC4C)c3nc-2c(C(=O)NC2C(=O)NC(C(C)C)C(=O)N3CCCC3C(=O)N(C)CC(=O)N(C)C(C(C)C)C(=O)OC2C)c(N)c1=O` (stereo not drawn) (I: TVP[Sar][NMeV] / II: TVP[Sar][NMeV]; ester I:1-I:C, II:1-II:C; linker I:N-II:N via Actinocin(9to1); configuration not given here): the Potency entry in assay [4], in assay [5], in [6] and in assay [7] was “inactive” throughout. In addition, the activity change, negative = inhibition in [9] was -91.5% [at 27.1 µM].

Regarding `Oc1cc(O)cc(/C=C/c2ccc(O)c(O)c2)c1`, the Potency result in assay [2], in assay [4], in assay [5], in assay [6] and in assay [7] was “inactive” in each case. The result in assay [3] was inactive. For the same compound, the activity change, negative = inhibition in assay [9] is -97.4%.

Turning to `CC(C)NC[C@H](O)COc1cccc2[nH]ccc12`, the call in [1] and in assay [3] was inactive. In addition, the Potency entry in assay [2], in assay [4], in [5], in assay [6] and in [7] was “inactive” in each case.

Regarding `CCCCCCCCCC=O`, the Potency entry in assay [4], in assay [5], in assay [6], in assay [7] and in assay [14] was “inactive” each time. Moreover, the outcome in assay [15] was inactive.

Take `NO`: the compound was classed as inactive in [16], in assay [1] and in [3]. In addition, the Potency result in assay [2], in [4], in assay [5], in assay [6] and in [7] was “inactive” throughout.

For the compound `Cc1cc(CN2CCN(c3c(Br)cnc4nc(-c5ccc(N6CCN(C)CC6)cc5)[nH]c34)CC2)no1`, the Potency entry in [4], in [5], in [6] and in [7] was “inactive” each time. Moreover, the Potency in [9] is 3160 nM (active).

As to `CC(C)N(CCC(=O)c1ccc2ccccc2c1)Cc1ccccc1`, the result in assay [16], in assay [1] and in [3] was inactive. For the same compound, the Potency entry in [4], in [5], in assay [6], in [7] and in assay [8] was “inactive” each time.
